# FXIa single inh: human FXIa protease inhibitors, primary screen, biochemical, single compound per well; Coagulation factor XI (Homo sapiens), P03951; purified human FXIa, fluorogenic AMC substrate cleavage; inhibition, % at 10 µM; 0.3% of 33,000 active;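 active means inhibition above 40% in the primary screen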;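 further: 0% = enzyme without compound and 100% = blank wells lacking enzyme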
# FXIIa inh: human FXIIa protease inhibitors, primary screen, biochemical, single well. Coagulation factor XII (Homo sapiens), P00748. purified human FXIIa, AMC substrate fluorescence, 2 h. inhibition, % at 10 µM. 0.2% of 33,000 active. AID 701, 2007; in the data active means inhibition above about 30%;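 further: 0% = enzyme with vehicle only and 100% = no enzyme blank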
# * = called active by the depositor. This excerpt belongs to a sample that is enriched for hits.
SMILES,FXIa single inh,FXIIa inh
CCOc1cccc2cc(C(N)=O)c(=NCc3ccccc3)oc12,52*,-8
O=C(NCC1CCCO1)c1nc2c(nnn2Cc2ccccc2Cl)c(=O)[nH]1 (centres undefined),5,8
Cc1ccc(C(=O)NC(Cc2c[nH]c3ccccc23)C(=O)O)cc1 (centres undefined),7,10
Cc1ccc(OCc2nnc(SCC(=O)NC3CCCCC3)n2C)cc1,-8,19
CCOC(=O)CN1C(=O)c2ccccc2C1=O,2,9
